# Screening data as filed in PubChem BioAssay.
# tim10-1 inh = tim10-1 yeast growth inhibition; S. cerevisiae tim10-1 ts strain growth, BacTiter-Glo, 24 h; inhibition, % at 20 µM; 330,000 tested, 2.2% active;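 active means inhibition of at least 40%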;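 further: mutant grown at 25 °C; 0% = DMSO wells with yeast and 100% = wells holding no yeast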
# SKKanGAS inh = blocks kanamycin growth of S. pyogenes SKKanGAS strain; inhibition, % at 7.5 µM; 300,000 tested, 1.3% active; AID 1662; BacTiter-Glo, 6 h;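 active means mean replicate score, as percent of positive control median, at least 50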;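 further: strain carries kanamycin resistance gene driven by streptokinase promoter and grows in 40 µg/ml kanamycin; loss of luminescence reflects streptokinase promoter inhibition or plain growth inhibition; 0% = median of DMSO wells and 100% = positive control at its reference dose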
# PfHsp90 yeast 2 = inhibits growth of yeast expressing Plasmodium falciparum Hsp90. S. cerevisiae expressing PfHsp90, BacTiter-Glo ATP, 48 h; yeast lacking PDR1 and PDR3 efflux regulators. inhibition, % at 9.4 µM. 310,000 tested, 0.32% active;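 active means every replicate shows inhibition above about 80%, whatever the replicate mean, limit read from the data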;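 further: 0% = DMSO neutral controls and 100% = 20 µM radicicol positive controls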
# TIM10 inh = growth inhibitors of TIM10 yeast strain; S. cerevisiae TIM10 strain growth, BacTiter-Glo luminescence, 24 h; inhibition, % at 10 µM; 330,000 tested, 1.4% active;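 active means inhibition of 40% or more at the single tested concentration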;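 further: wild-type TIM10 isogenic control strain grown at permissive 25 °C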
# tim23-1 inh = growth inhibitors of tim23-1 mutant yeast. AID 463212. 330,000 tested, 1.3% active. S. cerevisiae tim23-1 growth, BacTiter-Glo luminescence, 24 h. inhibition, % at 20 µM;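 active means growth inhibition of the mutant yeast at or above 50%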;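 further: temperature-sensitive mutant grown at 25 °C; plate controls were DMSO-treated mutant yeast for no effect and medium wells lacking yeast for full effect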
# tim10 confirm = TIM10 yeast growth inhibition, confirmed; shares compounds with TIM10 inh; S. cerevisiae tim10 strain growth, BacTiter-Glo luminescence, 24 h; inhibition, % at 10 µM; 4,600 tested, 63% active;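 active means inhibition of yeast growth at or above a set limit in either of two replicates at 10 µM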;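 further: this counterscreen used the strain with wild-type TIM10; 0% = yeast with DMSO and 100% = medium wells lacking yeast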
# * = called active by the depositor; ? = inconclusive; . = no result shown; ! = a repeat was not active. Rows were chosen to be rich in hits. Some 4.4% of all compounds tested hit in one or more screens of this group.
SMILES,tim10-1 inh,SKKanGAS inh,PfHsp90 yeast 2,TIM10 inh,tim23-1 inh,tim10 confirm
COc1ccccc1OCC(=O)N1CCN(S(=O)(=O)c2ccc(Cl)cc2)CC1,15.6,.,9.4,3.3,23.1,.
CCCOC(=O)c1ccc(NC(=O)c2ccoc2C)cc1,-0.5,4.8,21.8,-2.1,10.4,.
COc1ccc(-c2cn[nH]c2-c2ccc(OCc3ccc(F)cc3)cc2O)cc1OC,30.9,31.2,7.9,40.1*,22.5,33.5*
COc1cccc(C(=O)NCc2ccco2)c1OC,-17.6,1.1,3.6,-5.7,-0.2,.
CC(C)(C)CC(=O)Nc1nnc(SCC(=O)NC2CCCCC2)s1,-6.0,1.5,-20.3,0.5,-6.6,.
O=C(NC(=S)NNC(=O)c1ccccc1O)c1cccc([N+](=O)[O-])c1,-18.0,28.9,10.8,41.9*,20.2,55.8*
O=C1OC(c2ccc(O)cc2)(c2ccc(O)cc2)c2ccccc21,7.6,5.0,-11.1,12.6,-1.3,.
COc1ccc2cc3[n+](cc2c1OC)CCc1cc2c(cc1-3)OCO2,39.1,6.5,-3.4,51.0*!,12.0,30.2
O=c1c(Cl)c(N/N=C/c2ccc(Br)cc2)cnn1-c1ccccc1,22.9,13.2,-43.9,40.3*,35.8,-3.9
CCN(CC)C(=O)[C@H]1C[C@H](CC(=O)NCCCOC)C(=O)N2CCc3c([nH]c4cc(CCC(=O)N(C)C)ccc34)[C@]12C,19.0,.,12.1,5.9,30.8,.
COc1cccc2cc(-c3nc4ccccc4[nH]3)c(=O)oc12,-31.4,-1.8,28.3,54.1*,13.7,36.0*
O=Cc1[nH]c2ccccc2c1N(C(=O)CCl)c1ccc([N+](=O)[O-])cc1,25.9,4.7,-9.2,41.3*,49.7,30.2
Cc1ccc(NC(=O)C/C(N)=N/OC(=O)Nc2cccc(C)c2)cc1,39.9,.,-7.7,41.7*,15.8,27.8
CCOC(=O)C1=C(C)OC(N)=C(C#N)C1c1c(C)nn(-c2ccc(C)cc2)c1Cl (stereo unspecified),32.4,1.3,.,18.3,25.0,.
O=[N+]([O-])c1ccc(/C=N/Nc2ccnc3cc(Cl)ccc23)o1,23.8,?,-16.3,63.8*,-2.0,71.2*
O=C(CCl)c1ccc2c(c1)CCN2C(=O)C1CC1,8.6,-15.8,.,60.5*,-7.1,73.7*
O=C(Nc1ccc(Cl)cc1)C1C2C=CC3(O2)C1C(=O)N(CCCN1CCCCC1)C3C(=O)NC1CCCCC1 (stereo unspecified),-4.7,-4.0,2.9,10.8,6.3,.
CCn1c(O)c(/C=C2\C=Nc3ccccc32)sc1=O,16.1,-6.2,2.8,44.3*,31.2,-11.4
COC(=O)c1ccc(NC(=O)c2ccc3c(c2)NC(=O)C2CCCN32)cc1 (stereo unspecified),-0.2,.,.,-0.8,2.4,.
COc1ccccc1OCCCc1c(C)n[nH]c1C,21.0,-5.6,35.7,52.4*,-49.7,50.9*
O=C(Nc1ccc2nn(-c3ccccc3)nc2c1)c1ccco1,22.1,7.2,26.1,54.2*,30.3,50.5*
COC(=O)c1cccc(NC(=S)Nc2ccc(Cl)c(Cl)c2)c1,36.1,-4.8,14.2,57.4*,49.5,34.2*
C/C(=N\NC(=O)c1ccco1)c1cc2ccccc2o1,-4.2,-3.8,-31.2,13.6,16.7,.
CC1=NN(c2ccc(Cl)c(C(=O)O)c2)C(=O)/C1=C\c1ccc(-c2ccc(C(=O)O)cc2)o1,.,3.3,-8.7,.,.,.
CCC1CCC(NC(=O)Nc2cccc(OC)c2)CC1 (stereo unspecified),29.7,-1.9,-10.2,44.5*,24.6,24.4
SMILES,tim10-1 inh,SKKanGAS inh,PfHsp90 yeast 2,TIM10 inh,tim23-1 inh,tim10 confirm
CC1Sc2ccc(S(=O)(=O)N3CCN(c4ccccc4)CC3)cc2NC1=O (stereo unspecified),25.6,-5.7,-22.1,13.1,29.3,.
c1ccn2cc(-c3ccc4c(c3)OCCO4)nc2c1,19.4,7.6,40.0,12.0,31.1,.
O=C(c1cc(COc2c(F)cccc2F)on1)N1CCN(C2CCCCC2)C(=O)C1,22.3,-0.9,-6.9,-8.0,24.4,.
CN(c1ccccc1)S(=O)(=O)c1ccc(C(=O)NCc2ccccc2F)cc1,8.3,.,5.0,1.7,15.3,.
CCOc1ccc(NC(=O)CCCNC(=O)Cn2cnc3sc(C)c(C)c3c2=O)cc1,-15.6,-2.0,-2.7,-29.7,0.3,.
O=C(Nc1ncn[nH]1)c1ccc([N+](=O)[O-])cc1[N+](=O)[O-],6.1,9.9,.,42.6*,-4.9,-20.4
CSCCC(NC(=O)c1ccco1)C(=O)NCc1ccc2c(c1)OCO2 (stereo unspecified),-26.9,.,16.6,-18.6,-11.2,.
Cc1cccc(C(=O)OCC(=O)N2CCCCCC2)c1C,-9.9,.,15.8,-0.6,28.3,.
COC(=O)CCSc1nc(N2CCOCC2)c2c(c1C#N)CC(C)(C)OC2,19.9,5.3,8.0,6.6,18.3,.
Cc1cccc(OCC(O)CN2CCN(c3ccccn3)CC2)c1C (stereo unspecified),-6.4,-5.5,-28.7,97.6*,-6.0,1.2
COc1ccc(-c2n[nH]c(C)c2-c2ccc(Cl)cc2)c(O)c1OC,23.1,8.3,.,42.2*,19.1,32.9*
COc1ccc2oc(C(=O)OCc3c(C)noc3C)c(C)c2c1,20.1,-15.2,0.0,-18.5,-5.2,.
CCc1ccc(S(=O)(=O)Nc2ccc(O)c3c(=O)cc(-c4ccccc4Cl)oc23)cc1,-6.5,39.9,19.3,-2.3,1.1,.
CCN(C(=O)Cn1c(=O)n2nc(CCn3nc(C)cc3C)nc2c2ccccc21)c1cccc(C)c1,36.1,.,-14.2,48.1*,44.0,44.8*
COC(=O)c1ccc(COc2ccccc2/C=C(\C#N)C(=O)Nc2c(C)cccc2C)cc1,29.9,23.9,38.0,26.9,24.9,.
CC(=O)Nc1ccc(O)c(-c2nc3ccccc3s2)c1,2.6,-17.0,4.4,46.2*,28.2,-2.1
Cc1cccc(OCCCCc2c(C)n[nH]c2C)c1,23.6,-4.7,-3.1,40.4*,37.9,38.8*
O=C(c1ccc(Cl)cc1)c1cc(-c2ccccn2)c(N2CCOCC2)s1,36.7,-4.7,-9.9,40.0*,39.4,16.4
O=C(/C=C/c1ccccc1)Nc1ccc(C(=O)N2CCCCC2)cc1,34.1,0.8,21.3,47.9*,17.0,26.1
Cc1cc(C(=O)NC(=S)Nc2ccccc2N2CCCC2)ccc1[N+](=O)[O-],12.8,-7.9,-1.3,-0.4,7.2,.
O=C(CSc1nnc(-c2cccs2)n1CC1CCCO1)c1cc2ccccc2o1 (stereo unspecified),30.6,6.0,?,41.1*,19.2,-26.2
Cc1ccc2c(c1)Cc1nc3ccccc3nc1-2,19.3,14.6,-64.2,45.6*,41.6,51.4*
CCCN(CC(=O)Nc1ccccc1C)C(=O)COc1c(C)cccc1C,35.1,.,-28.3,7.5,27.0,.
O=C(c1ccc(Cn2c(=S)[nH]c3ccccc3c2=O)cc1)N1CCN(c2ccccn2)CC1,20.1,20.5,.,72.9*,30.4,3.5
COc1ccc(CNC(=O)C(=O)NCC2OCCN2S(=O)(=O)c2ccc(OC)cc2)cc1 (stereo unspecified),-3.6,-2.7,2.4,5.5,6.8,.
CC(C)c1csc(CN2CCC(n3nccc3NC(=O)Cc3ccccc3)CC2)n1,-2.3,2.9,-7.2,-5.2,-22.3,.
CSCCC(NC(=O)c1ccco1)C(=O)NCC1CCCO1 (stereo unspecified),-14.9,.,-3.0,-2.4,2.8,.
